Reference: PubChem BioAssay AID485317 (Broad Institute, 2010)
In all, about 290,000 compounds went through this assay and about 11,000 (3.8%) were called active. The sample holds actives, similar compounds and a random draw of the others, so the mix is not that of the screen. A number with no mark means an inactive call.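 The calls were made as follows: active = mean replicate inhibition above about 79%, with every replicate also reaching it (limit read from the data); inconclusive = only one of the two criteria met; inactive = mean below limit and not every replicate reaching it.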

Biological target: FAD-linked sulfhydryl oxidase ALR (Homo sapiens) (UniProt P55789)
Assay: inhibitors of human ALR sulfhydryl oxidase, primary screen, biochemical, H2O2 detection, HRP-luminol luminescence, single point (AID 485317)
Details: purified ALR, DTT oxidation, stronger effect = higher value, concentration not given here

FAD-linked sulfhydryl oxidase ALR (Homo sapiens), sequence (P55789 whole entry, looked up): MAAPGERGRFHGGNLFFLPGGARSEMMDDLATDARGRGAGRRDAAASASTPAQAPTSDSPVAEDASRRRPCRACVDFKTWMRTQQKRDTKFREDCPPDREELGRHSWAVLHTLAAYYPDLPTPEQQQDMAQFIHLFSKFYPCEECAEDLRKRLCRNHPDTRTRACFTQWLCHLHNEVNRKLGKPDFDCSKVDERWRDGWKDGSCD

| SMILES | inhibition |
| --- | --- |
| CCN(c1ccccc1)S(=O)(=O)c1ccc(C(=O)Nc2ccccc2OC)cc1 | 2.02% |
| O=C(OCC(=O)N1CCCCCC1)c1ccc(Cl)nc1 | 8.08% |
| CCOc1ccc(S(=O)(=O)Nc2ccc(OC)nc2)cc1 | -0.795% |
| COc1ccccc1NC(=O)/C=C/C(=O)O | -9.66% |
| CC(OC(=O)CCCc1c[nH]c2ccccc12)C(=O)Nc1ccc(S(N)(=O)=O)cc1 (centres undefined) | 81.6% (active) |
| CCOc1ccc(-c2nc(C)sc2CC(=O)O)cc1 | -6.6% |
| O=S(=O)(NCCS(=O)(=O)N1CCN(c2ccccc2)CC1)c1ccc(F)cc1 | -11.7% |
| COc1cccc(NC(=O)CSc2nccn(-c3ccc4c(c3)OCCO4)c2=O)c1 | 98.6% (active) |
| CCC(C)NC(=O)c1ccc(NC(=O)CC2SC(N3CCCCC3)=NC2=O)cc1 (centres undefined) | -5.35% |
| COc1cc(/C=N/O)cc(Br)c1OS(=O)(=O)c1ccc(C)cc1 | -15% |
| COc1cc2c(cc1/C=C1/NC(=O)N(c3ccccc3)C1=O)OCO2 | -7.41% |
| Cc1ccc(Sc2cc(C(=O)c3ccccc3C(=O)O)ccc2[N+](=O)[O-])cc1 | 97.5% (active) |
| COc1cc(/C=N/NC(=O)Cc2ccccc2)cc(OC)c1OC | -4.39% |
| CS(=O)(=O)Nc1ccccc1C(=O)OCC(=O)NC1CC1 | -5.36% |
| COc1ccc2oc(C(=O)OCC(=O)N(CC(C)C)c3c(N)n(Cc4ccccc4)c(=O)[nH]c3=O)c(C)c2c1 | 7.4% |
| Cc1cc(C(=O)NNC(=O)c2ccccc2O)c(C)o1 | 1.52% |
| Cc1ccc(C)c(-c2nnc(NC(=O)CS(=O)(=O)c3ccccc3)o2)c1 | 1.8% |
| CCOC(=O)c1cnc2nc(SCc3ccccc3Cl)[nH]n2c1=O | 32.6% |
| Cc1cccc(NC(=O)c2ccc(S(=O)(=O)N(C)CC3CCCO3)cc2)c1C (centres undefined) | -10.6% |
| Cc1nn(-c2ccccc2)nc1C(=O)OCC(=O)N1CCCCC1C (centres undefined) | 0.513% |
| Cc1cc(N/N=C/c2ccccc2F)c2ccccc2n1 | 98.4% (active) |
| Fc1ccccc1-c1cc2cc3c(cc2cn1)OCO3 | 0.64% |
| CCN(CC)C(=O)CSC(Nc1cccc(F)c1)=C(C#N)C#N | 98.8% (active) |
| CSc1ncccc1C(=O)Nc1ccc2c(c1)OCO2 | -7.77% |
